ADAM17 inh: inhibitors of human ADAM17; P78536; recombinant ADAM17, EDANS/DABCYL FRET peptide cleavage; inhibition, % at 6.95 µM; 370,000 tested, 0.83% active;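 active = inhibition above the mean of compounds lying between control limits plus 3 SD, set per campaign, cut at about 8.5% in these data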;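 also: 0% = DMSO-only wells as the low control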
Target sequence (P78536 215-824 limits assumed): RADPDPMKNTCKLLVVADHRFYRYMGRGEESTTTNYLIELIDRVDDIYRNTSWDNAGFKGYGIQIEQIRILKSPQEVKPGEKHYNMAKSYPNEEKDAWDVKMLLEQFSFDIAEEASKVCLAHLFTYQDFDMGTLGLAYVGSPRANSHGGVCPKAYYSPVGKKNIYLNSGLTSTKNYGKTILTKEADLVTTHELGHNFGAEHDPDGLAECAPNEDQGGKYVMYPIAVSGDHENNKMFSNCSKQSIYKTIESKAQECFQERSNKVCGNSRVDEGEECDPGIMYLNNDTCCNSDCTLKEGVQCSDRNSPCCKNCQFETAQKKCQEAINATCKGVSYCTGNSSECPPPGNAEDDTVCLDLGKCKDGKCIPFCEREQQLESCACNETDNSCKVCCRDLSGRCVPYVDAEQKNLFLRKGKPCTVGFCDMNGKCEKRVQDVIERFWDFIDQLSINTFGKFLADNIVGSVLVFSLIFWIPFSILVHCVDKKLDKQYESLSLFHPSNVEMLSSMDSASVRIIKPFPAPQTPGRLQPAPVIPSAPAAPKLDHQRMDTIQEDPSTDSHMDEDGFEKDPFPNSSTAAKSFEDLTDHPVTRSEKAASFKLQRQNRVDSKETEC
GC-A act: GC-A (human) enzyme activation; P16066; 370,000 tested, 0.14% active; AID 1671463; HEK293 GC-A cells, cGMP TR-FRET, EC30 ANP; 0% at EC30 ANP, 100% saturating ANP; activation, % at 10 µM; in the data active = activation above about 40%
ADAM10 inh: inhibits human ADAM10 | 370,000 tested, 0.62% active | recombinant ADAM10, EDANS/DABCYL FRET peptide cleavage, 3 h | inhibition, % at 7 µM;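 active = inhibition above a per-campaign cutoff equal to the mean of compounds falling between control-based bounds plus 3 SD, cut at about 20% in these data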;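 also: 0% = DMSO wells while the 100% control is not disclosed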
FAS TE block: FAS thioesterase (human) inhibition | recombinant FAS-TE, OMFH fluorogenic substrate, fluorescence endpoint | inhibition, % at 15 µM | 360,000 tested, 0.67% active | AID 602261;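 active = compounds whose normalised, plate-corrected inhibition of enzyme fluorescence in the single-dose primary screen is 50% or more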;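 also: 0% = DMSO with enzyme and 100% = substrate without enzyme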
GC-B act: GC-B (human) receptor activation; HEK293-GC-B cells, CNP EC30, cGMP TR-FRET; 0% at EC30 CNP, 100% saturating CNP; AID 1920062; activation, % at 10 µM; P20594; 370,000 tested, 0.11% active;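 active = activation at 10 µM reaching about 35% in either raw or pattern-adjusted values, limit read from the data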
ADAM10 confirm: human ADAM10 inhibition, confirmation | 2,100 tested, 1% active | shares compounds with ADAM10 inh | AID 743208 | ADAM10 QFRET peptide cleavage, EDANS fluorescence | inhibition, % at 6.95 µM;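 active = inhibition above about 20% chosen separately for each screening run, limit read from the data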;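 also: 0% = DMSO wells and 100% = marimastat wells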
ADAM17 counter: inhibits human ADAM17 in ADAM10 exosite counter-screen. 2,100 tested, 0.5% active. inhibition, % at 6.95 µM. shares compounds with ADAM10 inh. ADAM17 QFRET peptide cleavage, EDANS fluorescence. AID 743214;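 active = mean triplicate inhibition above the solvent-only control wells' mean plus 3 SD, cut at about 12% in these data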;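 also: 0% = DMSO wells and 100% = marimastat wells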
Starred values were filed as active, the others as inactive; . = no result shown. Most compounds without a hit are left out; they make up all but 2% or so of the library.

SMILES	ADAM17 inh	GC-A act	ADAM10 inh	FAS TE block	GC-B act	ADAM10 confirm	ADAM17 counter
CCCCCn1nnnc1C1(C)CCSCC(=O)N1Cc1ccco1 (centres undefined)	0	0	1	.	1	.	.
O=C(Nc1ccc(OCC(F)(F)C(F)F)c(C(F)(F)F)c1)c1ccc(Cl)cc1	4	10	25*	38	5	10	3
O=C(C1CCCN(S(=O)(=O)c2cccc3ccccc23)C1)N1CCN(Cc2ccccc2)CC1 (centres undefined)	2	1	-6	.	6	.	.
C/C(=C/c1c[n+](Cc2ccc3c(c2)OCO3)c(N)[nH]1)Cn1[nH]c(=O)n(-c2ccccc2)c1=O	-5	2	-6	.	5	.	.
CCCCOCCCNC(=O)C[C@H]1C[C@@]2(C(=O)OC)C(=C[C@H](C3CCCC3)O[C@@H]2C)N(Cc2ccco2)C1=O	6	-9	5	.	-5	.	.
Cc1ccc2c(c1)/C(=C/c1ccc(F)cc1)C(=O)N2	3	-1	22*	-2	-2	1	0
O=C(NNC(=S)Nc1ccc(Br)cc1)c1ccc(N2CCOCC2)c([N+](=O)[O-])c1	5	3	21*	3	2	1	0
C/C(CC(=O)Nc1ccc([N+](=O)[O-])cc1)=N/NC(=O)C1CC12CCC2 (centres undefined)	8	1	20*	19	-2	2	0
CCOc1cc(CNn2cn[nH]c2=S)cc(Cl)c1OCc1ccccc1F	12*	-2	25*	0	0	0	0
Cc1cccc(NC(=O)COC(=O)c2ccc(C)c(S(=O)(=O)N3CCCCC3)c2)c1	6	-3	3	30	6	.	.
Fc1cccc(F)c1Cn1ccc2ccc(-c3ccc4ccn(Cc5c(F)cccc5F)c4c3)cc21	-2	1	1	.	4	.	.
Cc1ccc(NCC(=O)Nc2cccc(S(=O)(=O)N(C)C)c2)cc1S(=O)(=O)N1CCCCCC1	8	3	24*	16	-1	2	0
Cc1ccc(S(=O)(=O)N(CCC(=O)Nc2ccc(OC(F)(F)F)cc2)c2ccccc2)cc1	8	3	21*	20	3	9	2
COCc1cc(N2CCN(C(=O)OC(C)(C)C)C[C@@H]2C)ccc1N1CC[C@H](O)C1	-5	3	-6	.	5	.	.
CCc1cc2c(nc1CC)CCCN2S(=O)(=O)c1c(C)noc1C	-3	-2	-8	.	1	.	.
CC(C)c1ccc(C(=O)NCCCNC(=O)c2cnccn2)cc1	-1	-1	51*	-4	0	0	0
COc1cccc(NC(=O)N2CC[C@@H]3[C@H]2c2cc(-c4cccc(C#N)c4)ccc2N(C)[C@@H]3CO)c1	-65	-2	-197	.	2	.	.
COc1cccc(NC(=O)C2CCCN2C(=O)Nc2ccc(Cl)cc2)c1 (centres undefined)	-2	-1	-5	.	10	.	.
CCCC1CCC2(CC1)CCC2OC(=S)Nc1ccc(Cl)cc1 (centres undefined)	-1	0	3	.	-1	.	.
COC(=O)[C@]12C[C@H](CC(=O)NCc3ccccc3)C(=O)N(Cc3cccc4ccccc34)C1=C[C@H](C(C)C)O[C@@H]2C1CC1	8	-8	23*	.	-2	10	3
OC(c1cccc(Cl)c1)c1nc(-c2ccc(F)c(Cl)c2)cs1 (centres undefined)	7	3	9	33	0	.	.
COc1ccc(C(=O)N/N=C/c2ccc(OC)c(COc3ccccc3)c2)cc1	1	2	71*	14	3	12	4
CC1=C(C(=O)N2CCOCC2)C(c2cc(C)ccc2C)NC(=S)N1 (centres undefined)	0	6	3	-6	1	.	.
COC(=O)[C@H](Cc1ccccc1)NC(=O)[C@H]1O[C@@H](n2cnc3c(=O)[nH]c(N)nc32)[C@H](O)[C@@H]1O	-2	3	-14	.	5	.	.
C=CCC[C@H](Cc1ccc(F)cc1)C(=O)OC[C@@H](C)NC(=O)[C@@H](CC=C)CC(=O)N[C@H](CO)Cc1ccccc1	3	0	9	17	1	.	.
SMILES	ADAM17 inh	GC-A act	ADAM10 inh	FAS TE block	GC-B act	ADAM10 confirm	ADAM17 counter
CCCCCCCCNC(=O)C1CSCCS(=O)(=O)N1Cc1ccc(F)cc1 (centres undefined)	1	-5	-1	.	1	.	.
Cc1csc(N2CCCC2c2nc3cc(Cl)c(N4CCCCC4)cc3n2CCOCCO)n1 (centres undefined)	-3	1	-3	-4	0	.	.
COc1ccc(C(=O)N2CC3(CC(c4cccc(NC(=O)COc5ccc(Cl)cc5)c4)=NO3)C[C@@H]2C(N)=O)cc1 (some centres undefined)	5	-5	23*	-6	1	3	1
Cc1cc(C)nc(N/N=C/c2ccccc2OCc2ccc([N+](=O)[O-])cc2)n1	1	-4	28*	9	0	2	1
Cc1ccc(N2CCN(CC(O)COc3cccc4ccccc34)CC2)cc1 (centres undefined)	4	5	20*	11	-4	5	0
O=C(NCCc1c[nH]c2ccccc12)OCc1cn(Cc2ccc(F)c(F)c2)nn1	1	-4	2	.	-1	.	.
C[C@@H]1[C@@H](O)C[C@@]2(C[C@H](O)c3ccccc3O2)O[C@H]1c1ccccc1	3	-2	-1	.	-12	.	.
S=c1[nH]nc(-c2n[nH]c3c2CCC3)n1N=Cc1ccc(OCc2ccccc2)cc1	2	0	-7	.	-3	.	.
CC(Oc1ccccc1Cl)C(=O)Nc1ccc(S(=O)(=O)Nc2nccs2)cc1 (centres undefined)	-36	1	51*	-4	-2	0	0
O=C(NCCc1ccccc1)OCc1cn(Cc2ccc(F)c(F)c2)nn1	2	4	3	.	3	.	.
C[C@@H]1[C@@H](O)C[C@@]2(C[C@H](O)c3cc(Cl)cc(Cl)c3O2)O[C@H]1c1ccccc1Cl	6	-9	26*	.	-10	5	2
Cc1n[nH]c(C)c1S(=O)(=O)NCCc1c[nH]c2ccccc12	1	7	-12	.	-4	.	.
Cc1ccccc1NC(=O)C1CCCN1S(=O)(=O)c1cccnc1 (centres undefined)	-1	2	4	.	0	.	.
CCN(CC)C(=O)CC[C@H]1CC[C@]2(CCCN(C(=O)C3CCCC3)C2)O1	-3	0	-8	.	-5	.	.

Screening data: PubChem BioAssay, several laboratories
